Results as given in PubChem BioAssay (EPA / NIEHS).
The source made the active and inactive calls. How the source made its calls: active means hit-call score of the fitted dose curve at least 0.9, where 1 is the maximum; inactive means score below 0.9.

Read-out: Monokine induced gamma interferon (MIG), CXCL9 (gene 4283)
Experiment: BSK_BE3C_MIG: BioMAP Diversity Plus: BE3C Assay for Monokine induced gamma interferon (MIG) Biomarker Activity (AID 2283035)
Settings: primary human bronchial epithelial cells; actives raise or lower the signal
Procedure: BSK_BE3C is a cell-based, multiplexed-readout assay that uses bronchial epithelial cell, a human lung primary cell, with measurements taken at 24 hours after chemical dosing in a 96-well plate.BSK_BE3C_MIG is an assay component measured in the BSK_BE3C assay. It measures MIG antibody related to regulation of gene expression using ELISA technology.Data from the assay component BSK_BE3C_MIG was analyzed into 1 assay endpoint. This assay endpoint, BSK_BE3C_MIG, was analyzed with bidirectional fitting relative to DMSO as the negative control and baseline of activity. Using a type of binding reporter, gain or loss-of-signal activity can be used to understand changes in the signaling as they relate to the gene CXCL9. Furthermore, this assay endpoint can be referred to as a primary readout, because this assay has produced multiple assay endpoints where this one serves a signaling function. To generalize the intended target to other relatable targets, this assay endpoint is annotated to the cytokine intended target family, where the subfamily is chemotactic factor.
The levels of cell surface (or secreted, indicated by the prefix "s") biomarker endpoints were measured by ELISA. Overt cytotoxicity to cells in confluent adherent cultures (all systems other than the BT system) was assessed by measuring total protein levels using sulforhodamine B (SRB) staining in parallel cultures at the time of biomarker measurements, indicated as SRB endpoints. For proliferation assays for adherent cell types, individual cell types are cultured at sub-confluence and relative cell numbers quantified by SRB staining at time points optimized for each system (48 h: 3C and CASM3C systems; 72 h: BT and HDF3CGF systems; 96 h: SAg system). SRB was performed by staining cells with 0.1% SRB after fixation with 10% TCA and reading wells at 560 nm.Viability and proliferation of PBMC (T cells) was quantified by Alamar Blue reduction for the SAg and BT systems. For PBMC viability (referred to as PBMC Cytotoxicity within the assay endpoint names), cells were plated (75,000/well in a 96-well plate) and then chemical samples added for 1 h before addition of activators, SEB and TSST-1 (20 ng/mL final concentration each). Cells were incubated for 90 h. Then, Alamar Blue (20 uL/well) (Invitrogen, Cat DAL1100) was added for 6 h, and the plates were read with a fluorescence microplate reader at 546/580 nm (excitation/emission). For PBMC proliferation, cells were plated and activated as above but incubated for only 16 h prior to addition of Alamar Blue. Plates were read after 6 h.

Row | Structure (SMILES) | outcome | AC50
1 | COc1ccc(-n2nc(C(F)F)cc2-c2ccc(S(C)=O)cc2)cc1 (stereo not given) | inactive | 
2 | CCNc1ccccc1 | inactive | 
3 | CC(=O)OCCC(C)C | inactive | 
4 | COCCOc1cc2cc(C(=O)NC3CCN(C(C)C)CC3)n(CC(=O)Nc3ccc(Cl)cn3)c2cn1 | inactive | 
5 | COc1ccc2sc(C(=O)Nc3nnn[nH]3)c(OC(C)C)c2c1 | inactive | 
6 | COC(=O)c1c(Cl)c(Cl)c(C(=O)OC)c(Cl)c1Cl | inactive | 
7 | Nc1nc2ncc(CNc3ccc(C(=O)N[C@@H](CCC(=O)O)C(=O)O)cc3)nc2c(=O)[nH]1 | inactive | 
8 | O=C(O)c1cccc(Oc2ccccc2)c1 | inactive | 
9 | CC1=CC(=O)CC(C)(C)C1 | inactive | 
10 | O=c1[nH]c2ccc(S(=O)CCN3CCC(Cc4ccc(F)cc4)CC3)cc2o1 (stereo not given) | inactive | 
11 | On1ccccc1=S |  | 5.25 µM (active)
12 | O=C(OC[C@H]1O[C@@H](OC(=O)c2cc(O)c(O)c(OC(=O)c3cc(O)c(O)c(O)c3)c2)[C@H](OC(=O)c2cc(O)c(O)c(OC(=O)c3cc(O)c(O)c(O)c3)c2)[C@@H](OC(=O)c2cc(O)c(O)c(OC(=O)c3cc(O)c(O)c(O)c3)c2)[C@@H]1OC(=O)c1cc(O)c(O)c(OC(=O)c2cc(O)c(O)c(O)c2)c1)c1cc(O)c(O)c(OC(=O)c2cc(O)c(O)c(O)c2)c1 |  | 10.2 µM (active)
13 | COc1ccc(/C=C/S(=O)(=O)NC(=O)c2ccc(C)cc2Cl)cc1 | inactive | 
14 | CC/C(=C\C(=N/O)C(N)=O)C(C)[N+](=O)[O-] (stereo not given) | inactive | 
15 | O=C(O)c1cc(N=Nc2ccc(S(=O)(=O)Nc3ccccn3)cc2)ccc1O | inactive | 
16 | O=C1CCCCCN1 | inactive | 
17 | C[C@](N)(Cc1ccc(O)c(O)c1)C(=O)O | inactive | 
18 | CC(C)CC(C)(O)C#CC(C)(O)CC(C)C (stereo not given) | inactive | 
19 | O=C(CCCCCCCCc1cccnc1)N1CCC(C=C(c2ccccc2)c2ccccc2)CC1 |  | 27.9 µM (active)
20 | C1N2CN3CN1CN(C2)C3 | inactive | 

Row | Structure (SMILES) | outcome | AC50
21 | CCn1nc(Cc2ccccc2)cc1C1CCN(C[C@H]2C[C@H](N(C)[C@@H](C(=O)O)C(C)C)C[C@@H]2c2cccc(F)c2)CC1 | inactive | 
22 | COC(=O)CC(=O)OC | inactive | 
23 | CCCCCCCCCCCCc1ccccc1 | inactive | 
24 | CN(C)c1ccc(Cc2ccc(N(C)C)cc2)cc1 | inactive | 
25 | CC[C@H](C)C(=O)O[C@H]1C[C@@H](C)C=C2C=C[C@H](C)[C@H](CC[C@@H]3C[C@@H](O)CC(=O)O3)[C@H]21 |  | 36.1 µM (active)
26 | CC(C)CCO | inactive | 
27 | O=C(O)CC(O)C(=O)O (stereo not given) | inactive | 
28 | C=CC(=C)CCC=C(C)C | inactive | 
29 | CCC(C)(C)C(=O)O[C@H]1C[C@@H](C)C=C2C=C[C@H](C)[C@H](CC[C@@H]3C[C@@H](O)CC(=O)O3)[C@H]21 |  | 36.7 µM (active)
30 | Nc1ccc(Nc2ccccc2)cc1 | inactive | 
31 | CC(O)CN(CCN(CC(C)O)CC(C)O)CC(C)O (stereo not given) | inactive | 
32 | CC[C@H]1OC(=O)[C@H](C)[C@@H](O[C@H]2C[C@@](C)(OC)[C@@H](O)[C@H](C)O2)[C@H](C)[C@@H](O[C@@H]2O[C@H](C)C[C@H](N(C)C)[C@H]2O)[C@](C)(O)C[C@@H](C)C(=O)[C@H](C)[C@@H](O)[C@]1(C)O | inactive | 
33 | COC(=O)c1ccccc1O | inactive | 
34 | Cc1c(-c2cccnc2)c2ccccc2n1CCCCC(=O)O | inactive | 
35 | O=C(NS(=O)(=O)/C=C/c1ccccc1)c1ccc(F)cc1Cl | inactive | 
36 | CC(C)=CCC/C(C)=C\CO | inactive | 
37 | O=C1OC(=O)C2C3C=CC(C3)C12 (stereo not given) | inactive | 
38 | NC(=O)NO | inactive | 
39 | CC(C)c1cccc(C(C)C)c1N1C(=O)c2ccc(O)cc2C1=O |  | 26.3 µM (active)
40 | CCCCCCCCO | inactive | 
